# Values joined by “and” are separate entries in the source; they are usually repeats but may differ in a detail not shown here. Equal entries are not always repeated. The panel holds about 83,000 compounds, 20% with a hit somewhere; the sample as a whole holds those more often.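 Method: cells in 96-well plates; compound added at one concentration; 48 h incubation; percent growth measured; values under 10 scored active.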 Active and inactive are the calls of the source.
# Test system: MDA-MB-468 breast
# Experiment: NCI-60 one-dose screen, 48 h (100 = growth as untreated, 0 = no growth, -100 = all killed)
# Settings: 10 µM unless noted
row,Structure (SMILES),growth
1,Cc1cc(Br)c(N)c(Br)c1,98.3% (inactive)
2,O=Nc1ccc(O)c2ccccc12,11.7% (inactive)
3,CC(=O)c1ccc2c(c1)N(CCCN1CCN(CCO)CC1)c1ccccc1S2,92.3% (inactive) and -79% (active)
4,CC(C)C1=NOC(=O)C1=Cc1cn(-c2ccccc2)nc1-c1ccc(Br)cc1,92.2% (inactive)
5,COc1cc(/C=C/c2cc(/C=C/c3ccc(O)c(OC)c3)n(C(=O)Nc3ccc(Cl)cc3)n2)ccc1O,-26.4% (active)
6,COc1c(/C(C)=N/N=c2sc(C(C)=O)nn2-c2ccc(Cl)cc2)c(Oc2ccccc2)c(OC)c2occc12,106% (inactive) and 98.8% (inactive)
7,Nc1c(Cl)cccc1[N+](=O)[O-],115% (inactive)
8,C/C(=N\O)c1ccc(NC(=O)CSc2nnc(-c3cc(-c4ccc(S(N)(=O)=O)cc4)nc4ccccc34)n2-c2ccccc2)cc1,63.1% (inactive)
9,O=C1/C(=C\c2ccc(F)cc2)CN(C(=O)c2ccc([N+](=O)[O-])cc2)C/C1=C\c1ccc(F)cc1,0.822% (active)
10,O=c1c2c(=NCCCN3CCCC3)cc3c(=O)n(CCCN4CCCC4)c(=O)c4c(NCCCN5CCCC5)cc(c(O)n1CCCN1CCCC1)c2c4-3,-62.2% (active)
11,COc1ccc2c(O)c(/C=C3\N=Nc4ccccc43)oc2c1C[C@@H]1CCNC[C@H]1F,74.4% (inactive)
12,CCN(CC)c1ccc(/C=N/NC(=O)CSc2nc3ccccc3c(=O)n2Cc2ccc(S(N)(=O)=O)cc2)c(O)c1,-11% (active)
13,COc1ccc(Nc2ncnc3c2sc2nc(C)cc(C)c23)cc1,95.1% (inactive)
14,COc1ccc(-c2nnc(SCC(=O)NC3=NN=C(c4ccccc4)CS3)o2)cc1,105% (inactive)
15,O=C1CCCN1C(O)CCN(Cc1ccccc1)Cc1ccc(Cl)cc1 (stereo not given),113% (inactive)
16,COc1ccc(/C(C#N)=C/c2cccc(OC)c2OC)cc1,-19.3% (active)
17,COc1ccc2c(c1)Oc1nc(N)c(C#N)c(N)c1C2Sc1ccc(C)cc1 (stereo not given),-45.8% (active)
18,COc1cc(NC(=O)CCSc2nc3ccc(C)cc3c(=O)n2Cc2ccccc2)cc(OC)c1OC,68.6% (inactive)
19,COc1ccc(/C=C(/C(=O)N2CCCC2)c2cc(OC)c(OC)c(OC)c2)cc1,11.6% (inactive)
20,CSc1nc(-c2cccs2)c2c(N)[nH]nc2n1,117% (inactive)

row,Structure (SMILES),growth
1,COc1ccc2sc(-n3nc4nc5n(c(=O)c4c3N)-c3ccccc3Sc3ccccc3-5)nc2c1,88.9% (inactive)
2,OC1CCN(CCCOc2c3ccccc3nc3c2oc2ccc(Cl)cc23)CC1,-8.36% (active)
3,CCN1CCN(c2nc(C)cc(N(CCCNc3ccnc4cc(Cl)ccc34)Cc3ccc4c(c3)OCO4)n2)CC1,-33.5% (active)
4,Nc1ncc(-c2ccc3ncnc(Nc4cccc(Cl)c4F)c3c2)cn1,-5.52% (active)
5,CC(C)(C#N)N1CCN(c2ccccc2Cl)CC1,103% (inactive)
6,COc1ccc(/C=C(\C#N)c2cc3ccccc3n2C)cc1,27.6% (inactive)
7,COc1cc(NCCCCCNC(C)(C)C)c2ncccc2c1,-6.36% (active)
8,COCCn1cc(-c2nc(-c3cccnc3)cs2)c2cc(F)ccc21,100% (inactive)
9,CN1CCN(Cc2ccc(NC(=O)c3cncc(C#Cc4cnc(N)c5ncccc45)c3)cc2C(F)(F)F)CC1,-43.8% (active)
10,C=CN(C)S(C)(=O)=O,-3.6% (active)
11,COC1(OC)C2(Cl)CCC1(Cl)C(Cl)=C2Cl,111% (inactive)
12,Oc1c(Cl)cc(Cl)c2ccc(Cn3cc(-c4ccc(C(F)(F)F)cc4)nn3)nc12,39.6% (inactive)
13,CCCCNC(=O)Oc1ccc(/C(=C(\C)c2ccccc2)c2ccc(OCCN(CC)CC)cc2)cc1,70.3% (inactive)
14,CC(=O)c1cc(C(=O)c2ccc3c(c2)Sc2ccccc2N3)c2c(C)cccn12,14% (inactive)
15,C/C(Cc1ccc(Cl)cc1)=C(/c1ccc(Cl)cc1)c1ccc(OCCN2CCCC2)cc1,66.1% (inactive)
16,CC(=O)Nc1ccc(S(=O)(=O)NC(CCC(=O)Nc2ccc(Cl)cc2)C(=O)O)cc1 (stereo not given),98.8% (inactive)
17,COC12C=C/C(=C(/C(=O)OCc3ccncn3)C(=O)CCCCCCCCC3(OC)C=C/C(=C(/C(=O)OCc4ccncn4)C(=O)CCCCCCCC1)O3)O2,-45.5% (active)
18,CS(=O)(=O)Nc1cccc(-c2ccc3ncnc(Nc4ccc(F)c(Cl)c4)c3c2)c1,-26% (active)
19,NS(=O)(=O)c1ccc(N2N=C(c3ccc(Br)cc3)CC2c2cn(-c3ccccc3)nc2-c2ccc(Cl)cc2)cc1 (stereo not given),112% (inactive)
20,COc1ccc(-c2nn(-c3ccc(NC(=O)c4cc(Cl)cc(Cl)c4)cc3)cc2-c2ccncc2)cc1Cl,70.1% (inactive)
